Test results published in the antibiotic and cytotoxicity screens of Wong et al. (2023).
Screen size: about 39,000 compounds; about 3,300 (8.5%) were called active. Only a selection was taken, and actives are over-represented in it overall.

tested on: HepG2; assay: cytotoxicity call (relative viability < 0.9); conditions: 10 µM

Row | Compound | cytotoxicity call
1 | C=CCOC(=O)[C@H]1[C@@H]2C(=O)O[C@@H](c3ccccc3)[C@@H](c3ccccc3)N2[C@@H](c2ccc(OCCOC(=O)[C@@H]3C[C@@H]4C(=O)N[C@@H](CC(C)C)C(=O)N4[C@@H]3c3cccc(OCCO)c3)cc2)[C@]12C(=O)Nc1ccc(I)cc12 | inactive
2 | Cc1noc(C)c1NC(=O)Nc1ccc2c(c1)CC(=O)N([C@H](C)CO)C[C@@H](C)[C@@H](CN(C)Cc1ccc(Oc3ccccc3)cc1)O2 | inactive
3 | C[C@@H]1CCCCO[C@H](CN(C)S(=O)(=O)c2ccc(Cl)cc2)[C@@H](C)CN([C@@H](C)CO)C(=O)c2cc(NC(=O)CCC(F)(F)F)ccc2O1 | inactive
4 | COc1cccc(C(=O)c2ccccc2)c1 | inactive
5 | NC(=O)CSc1nc(N)cc(N)n1 | inactive
6 | COCC#Cc1ccc2c(c1)O[C@H](CN(C)C(=O)Nc1ccccc1F)[C@H](C)CN([C@H](C)CO)S2(=O)=O | inactive
7 | C[C@H](CO)N1C[C@H](C)[C@@H](CN(C)Cc2ccccc2)OCCCC[C@H](C)Oc2ccc(NC(=O)Nc3ccc(C(F)(F)F)cc3)cc2C1=O | active
8 | C[C@@H]1CN([C@@H](C)CO)C(=O)c2cc(NC(=O)CCCCCC(=O)Nc3ccccc3N)ccc2O[C@H]1CN(C)CC1CCCCC1 | inactive
9 | Cc1ccc(S(=O)(=O)N(C)C[C@@H]2Oc3ccc(NS(=O)(=O)c4c(C)noc4C)cc3C(=O)N([C@H](C)CO)C[C@H]2C)cc1 | inactive
10 | Cc1ccc(S(=O)(=O)N(C)C[C@@H]2Oc3ncc(C#CC4(O)CCCC4)cc3C(=O)N([C@@H](C)CO)C[C@H]2C)cc1 | inactive
11 | C[C@H](CO)N1C[C@H](C)[C@H](CN(C)Cc2ccc(Oc3ccccc3)cc2)Oc2ccc(NC(=O)NC3CCCCC3)cc2C1=O | inactive
12 | CC(C)[C@@H](CO)N1C(=O)[C@]2(C)[C@H]3C(=O)OCCC/C=C\[C@H]3O[C@]23C=CCN(c2ccc(Cl)cc2)C(=O)[C@@H]13 | inactive
13 | C[C@@H]1CN([C@@H](C)CO)C(=O)c2cc(NC(=O)Nc3ccc(F)cc3)ccc2O[C@@H]1CN(C)Cc1ccc(-c2ccccc2)cc1 | active
14 | C[C@H]1CN([C@@H](C)CO)C(=O)c2cccc(NC(=O)c3cnccn3)c2O[C@@H]1CN(C)Cc1ccc(C(=O)O)cc1 | inactive
15 | CON=C(C(=O)NC1C(=O)N2C(C(=O)O)=C(C[N+]3(C)CCCC3)CSC12)c1csc(N)n1.[Cl-] (stereo not given) | inactive
16 | O=C(C[C@@H]1C[C@H]2c3cc(NC(=O)c4ccc5c(c4)OCO5)ccc3O[C@H]2[C@H](CO)O1)NCCN1CCCCC1 | inactive
17 | Cc1noc(C)c1S(=O)(=O)N(C)C[C@H]1OCCCC[C@H](C)Oc2ccc(NC(=O)Nc3ccc(C(F)(F)F)cc3)cc2C(=O)N([C@H](C)CO)C[C@@H]1C | inactive
18 | COc1ccccc1C#Cc1ccc2c(c1)O[C@@H](CN(C)Cc1cccnc1)[C@@H](C)CN([C@@H](C)CO)S2(=O)=O | active
19 | CC(C)NC(=O)N(C)C[C@@H]1Oc2cc(-c3ccccc3F)ccc2S(=O)(=O)N([C@H](C)CO)C[C@@H]1C | inactive
20 | C[C@@H]1CCCCO[C@@H](CN(C)C(=O)NC2CCCCC2)[C@H](C)CN([C@@H](C)CO)C(=O)c2cc(NC(=O)Nc3ccc(C(F)(F)F)cc3)ccc2O1 | inactive
